# According to PubChem BioAssay (NCI):
# About 79,000 compounds went through this panel and 15% of them were active in at least one assay; those are over-represented in the sample as a whole. Values without a mark were called inactive. The source made the active and inactive calls. Rule as the data show it: active = growth inhibition above about 70%; inactive = the rest.
# Experiment: NCI Yeast Anticancer Drug Screen. Data for the rad50 strain (AID 155);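 also: 0% = growth of vehicle-only cultures of the same strain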
# Settings: S. cerevisiae rad50 strain growth inhibition; at 100.0 µM; active compounds read high
# How it was run: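 A DNA repair-deficient yeast mutant serves as the test organism; compound-induced growth inhibition is calculated against vehicle-treated cells.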
row,Structure (SMILES),growth inhibition
1,S=C(S)NN1CCOCC1,28%
2,COc1cc2c3c(cccc3c1)C(=O)N(CCN(C)C)C2=O,88% (active)
3,COC(=O)C1=C(C)NC(C)=C(C(=O)OCCCN2CCC(c3ccccc3)(c3ccccc3)CC2)C1c1cccc([N+](=O)[O-])c1 (stereo not given),84% (active)
4,c1ccc2c(c1)Oc1cccc3cccc-2c13,62%
5,CN(C)CCOc1ccc2c(c1)C/C(=C/c1ncc([N+](=O)[O-])n1C)C2=O,91% (active)
6,Cc1ccc(CCC2=CCCc3c2ccc2ccccc32)cc1,2%
7,CNC(=O)OCc1c(COC(=O)NC)c(-c2ccc(Cl)c(Cl)c2)n2c1CCC2,97% (active)
8,Clc1ccccc1C1OC1c1ccccc1Cl (stereo not given),14%
9,O=[N+]([O-])c1cc(CCl)ccc1CCl,97% (active)
10,O=C1C=CC(=O)c2c(O)c(Nc3ccc(OC(F)(F)F)cc3)c(Cl)c(O)c21,89% (active)
11,S=c1[nH]nc(Nc2ccc(Cl)cc2)s1,42%
12,Cn1ccnc1Oc1ccc(Cl)cc1,97% (active)
13,BrCc1cccc2ccc3cccc(CBr)c3c12,10%
14,O=C1c2ccccc2-c2nc3ccccc3nc21,83% (active)
15,CCCCCCCCCCCCCCCCCCNC,87% (active)
16,Oc1ccc(NCn2c(=S)sc3ccccc32)cc1,95% (active)
17,O=C1C2CC[C@@H]3C(=O)C(Cl)(Cl)[C@@H]3CCC2C1(Cl)Cl (stereo not given in full),37%
18,CC[n+]1ccc2c(C)c3[nH]c4ccc(O)cc4c3c(C)c2c1,90% (active)
19,Cc1ccc(-n2cc(-c3ccc(Cl)cc3)c(C#N)c2N)cc1,13%
20,CC(=O)[O][Bi]([c]1ccccc1)[c]1ccccc1,95% (active)

row,Structure (SMILES),growth inhibition
1,CC1=C(SCCO)C(=O)c2ccccc2C1=O,42%
2,C/C(=N\O)C1CC2C=C(C#N)C1N(Cc1ccccc1)C2 (stereo not given),5%
3,CC(Br)C(=O)c1ccc2cc(Br)c3ccccc3c2c1 (stereo not given),0%
4,Nc1nc(-c2cccnc2)cc(-c2cc(-c3cccnc3)nc(N)n2)n1,8%
5,CC(C)=CC(=O)O[C@@H]1CC(C)(C)CC2C3=CCC4[C@]56CC[C@](O)(OC5)C(C)(C)C6CC[C@@]4(C)C3(C)CC[C@]21C(=O)O (stereo not given in full),90% (active)
6,CCC(C)COC(=O)c1ccc(N=Cc2ccc(C=Nc3ccc(C(=O)OCC(C)CC)cc3)cc2)cc1 (stereo not given),21%
7,Oc1cccc2c(Cl)ccnc12,97% (active)
8,O=C(O)c1cccc(-c2c3ccc(=O)cc-3oc3cc(O)ccc23)c1,90% (active)
9,CN(CCc1ccccn1)c1ccc2c(c1)Cc1ccccc1-2,67%
10,Cc1cc(S(=O)(=O)/N=C(/NN)NNc2cccc(C(F)(F)F)n2)c(S)cc1Cl,10%
11,O=C1C2C(C(=O)N1c1ccc(OCc3ccccc3)cc1)C1c3ccccc3C2C2CCCCN21 (stereo not given),94% (active)
12,Nc1ccccc1CC(O)C(=O)O (stereo not given),95% (active)
13,O=C(O)C1CCCCC1c1c2ccc(=O)c(O)c-2oc2c(O)c(O)ccc12 (stereo not given),77% (active)
14,Cc1ccc2ccc(O)cc2c1,92% (active)
15,O=C1C(=O)c2ccccc2C=C1[N+](=O)[O-],82% (active)
16,COC(=O)c1ccc(NCC2=CC(=O)C=CC2=O)cc1O,93% (active)
17,C(CCSC1=NCCN1)CSC1=NCCN1 (tested in a mixture with another compound),98% (active)
18,N#Cc1c(N)[nH]c2ccc(Sc3ccccc3)cc12,96% (active)
19,CCNc1nnc(CSc2nc(-c3ccccc3)c(-c3ccccc3)[nH]2)s1,76% (active)
20,CC[C@@]1(O)C(=O)OCc2c1cc1n(c2=O)Cc2cc3c(N)cccc3nc2-1,83% (active)

# Experiment: NCI Yeast Anticancer Drug Screen. Data for the mec2-1 strain (AID 157)
# Settings: S. cerevisiae mec2-1 strain, at 1.2 µM, active compounds read high
# How it was run: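 Mutant yeast (mec2-1) grown with compound; growth inhibition relative to vehicle control reported.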
row,Structure (SMILES),growth inhibition
1,S=C(S)NN1CCOCC1,80% (active)
2,COc1cc2c3c(cccc3c1)C(=O)N(CCN(C)C)C2=O,-17%
3,COC(=O)C1=C(C)NC(C)=C(C(=O)OCCCN2CCC(c3ccccc3)(c3ccccc3)CC2)C1c1cccc([N+](=O)[O-])c1 (stereo not given),-1%
4,c1ccc2c(c1)Oc1cccc3cccc-2c13,-6%
5,CN(C)CCOc1ccc2c(c1)C/C(=C/c1ncc([N+](=O)[O-])n1C)C2=O,31%
6,Cc1ccc(CCC2=CCCc3c2ccc2ccccc32)cc1,-4%
7,CNC(=O)OCc1c(COC(=O)NC)c(-c2ccc(Cl)c(Cl)c2)n2c1CCC2,-74%
8,Clc1ccccc1C1OC1c1ccccc1Cl (stereo not given),-92%
9,O=[N+]([O-])c1cc(CCl)ccc1CCl,3%
10,O=C1C=CC(=O)c2c(O)c(Nc3ccc(OC(F)(F)F)cc3)c(Cl)c(O)c21,-7%
11,S=c1[nH]nc(Nc2ccc(Cl)cc2)s1,-1%
12,Cn1ccnc1Oc1ccc(Cl)cc1,-2%
13,BrCc1cccc2ccc3cccc(CBr)c3c12,-2%
14,O=C1c2ccccc2-c2nc3ccccc3nc21,-79%
15,CCCCCCCCCCCCCCCCCCNC,14%
16,Oc1ccc(NCn2c(=S)sc3ccccc32)cc1,19%
17,O=C1C2CC[C@@H]3C(=O)C(Cl)(Cl)[C@@H]3CCC2C1(Cl)Cl (stereo not given in full),2%
18,CC[n+]1ccc2c(C)c3[nH]c4ccc(O)cc4c3c(C)c2c1,-15%
19,Cc1ccc(-n2cc(-c3ccc(Cl)cc3)c(C#N)c2N)cc1,0%
20,CC(=O)[O][Bi]([c]1ccccc1)[c]1ccccc1,29%

row,Structure (SMILES),growth inhibition
1,CC1=C(SCCO)C(=O)c2ccccc2C1=O,-1%
2,C/C(=N\O)C1CC2C=C(C#N)C1N(Cc1ccccc1)C2 (stereo not given),0%
3,CC(Br)C(=O)c1ccc2cc(Br)c3ccccc3c2c1 (stereo not given),2%
4,Nc1nc(-c2cccnc2)cc(-c2cc(-c3cccnc3)nc(N)n2)n1,0%
5,CC(C)=CC(=O)O[C@@H]1CC(C)(C)CC2C3=CCC4[C@]56CC[C@](O)(OC5)C(C)(C)C6CC[C@@]4(C)C3(C)CC[C@]21C(=O)O (stereo not given in full),-8%
6,CCC(C)COC(=O)c1ccc(N=Cc2ccc(C=Nc3ccc(C(=O)OCC(C)CC)cc3)cc2)cc1 (stereo not given),-3%
7,Oc1cccc2c(Cl)ccnc12,39%
8,O=C(O)c1cccc(-c2c3ccc(=O)cc-3oc3cc(O)ccc23)c1,14%
9,CN(CCc1ccccn1)c1ccc2c(c1)Cc1ccccc1-2,-1%
10,Cc1cc(S(=O)(=O)/N=C(/NN)NNc2cccc(C(F)(F)F)n2)c(S)cc1Cl,0%
11,O=C1C2C(C(=O)N1c1ccc(OCc3ccccc3)cc1)C1c3ccccc3C2C2CCCCN21 (stereo not given),-7%
12,Nc1ccccc1CC(O)C(=O)O (stereo not given),0%
13,O=C(O)C1CCCCC1c1c2ccc(=O)c(O)c-2oc2c(O)c(O)ccc12 (stereo not given),-38%
14,Cc1ccc2ccc(O)cc2c1,-37%
15,O=C1C(=O)c2ccccc2C=C1[N+](=O)[O-],2%
16,COC(=O)c1ccc(NCC2=CC(=O)C=CC2=O)cc1O,-2%
17,C(CCSC1=NCCN1)CSC1=NCCN1 (tested in a mixture with another compound),5%
18,N#Cc1c(N)[nH]c2ccc(Sc3ccccc3)cc12,-2%
19,CCNc1nnc(CSc2nc(-c3ccccc3)c(-c3ccccc3)[nH]2)s1,8%
20,CC[C@@]1(O)C(=O)OCc2c1cc1n(c2=O)Cc2cc3c(N)cccc3nc2-1,-7%
